Assay outcomes as filed in PubChem.
ALDH1A1 inh: inhibitors of human aldehyde dehydrogenase 1A1; P00352; Purified ALDH1A1, NADH fluorescence, propionaldehyde substrate; Potency, µM (series often up to 75.3 µM), for inactives: at the highest dose activity, negative = inhibition, usual class: inhibitors; actives 7.3% (n = 220,000);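 further: potency means the concentration at half of the fitted maximal effect; plate controls were no enzyme wells and a reference inhibitor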
Target sequence (P00352 whole entry, looked up): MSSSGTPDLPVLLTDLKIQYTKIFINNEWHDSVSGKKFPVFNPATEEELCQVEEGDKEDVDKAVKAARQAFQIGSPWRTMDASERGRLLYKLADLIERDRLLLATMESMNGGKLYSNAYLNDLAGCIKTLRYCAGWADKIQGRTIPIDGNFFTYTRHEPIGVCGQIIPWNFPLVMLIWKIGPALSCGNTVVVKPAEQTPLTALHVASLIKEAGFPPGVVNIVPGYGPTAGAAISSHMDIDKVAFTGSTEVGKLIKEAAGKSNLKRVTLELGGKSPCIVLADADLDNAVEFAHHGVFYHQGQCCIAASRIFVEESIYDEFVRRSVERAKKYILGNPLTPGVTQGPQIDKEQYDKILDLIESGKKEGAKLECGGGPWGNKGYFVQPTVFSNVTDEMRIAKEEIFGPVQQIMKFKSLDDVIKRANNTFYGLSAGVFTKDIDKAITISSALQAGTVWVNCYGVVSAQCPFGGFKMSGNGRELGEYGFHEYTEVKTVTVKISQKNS
HTT ATP protect: Huntington cell model cytoprotection by ATP luminescence. PC12 HTT-Q103 induced, cytoprotection, ATP luminescence, 40 h. Potency, µM (titrated, usually from 56.4 µM), without a hit: cytoprotection (ATP increase), hits mostly activators. actives 0.14% (n = 230,000); active means well fitted curve in the direction sought with a large enough effect; inconclusive means small, poorly fitted or top-dose-only effect, or another doubt; inactive means no such curve, though single readings can be large; an effect the other way counts as inactive or inconclusive; further: potency means the concentration at half of the fitted maximal effect; % of control where 0% means no effect; nearly all actives have a fitted effect of over 45% in size
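Cells were plated at 1500 per well in phenol red-free DMEM with 5% equine and 5% calf serum. Tebufenozide (100 nM final) and compounds were added, then ATPlite reagent, and luminescence was read.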
JMJD2E inh: blocks human JMJD2E demethylase activity. AID 2147. B2RXH2. JMJD2E catalytic domain, FDH-coupled NADH fluorescence (FDH is formaldehyde dehydrogenase). actives 1.6% (n = 230,000). Potency, µM (series often up to 57.1 µM), without a hit: at the highest dose activity change, negative = inhibition, most hits filed as inhibitors;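 further: potency means the concentration at half of the fitted maximal effect; 0% = wells with enzyme and -100% = buffer wells without enzyme; nearly all actives have a fitted effect of over 50% in size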
HPGD block: blocks human HPGD enzyme activity. P15428. purified HPGD, NADH fluorescence kinetic, PGE2 substrate. Potency, µM, inactives show at the highest dose activity change, negative = inhibition, most hits filed as inhibitors. actives 4.3% (n = 150,000); further: potency means the concentration at half of the fitted maximal effect; on the % scale 0 is the no-effect control and ±100 the full control effect
Target sequence (P15428 whole entry, looked up): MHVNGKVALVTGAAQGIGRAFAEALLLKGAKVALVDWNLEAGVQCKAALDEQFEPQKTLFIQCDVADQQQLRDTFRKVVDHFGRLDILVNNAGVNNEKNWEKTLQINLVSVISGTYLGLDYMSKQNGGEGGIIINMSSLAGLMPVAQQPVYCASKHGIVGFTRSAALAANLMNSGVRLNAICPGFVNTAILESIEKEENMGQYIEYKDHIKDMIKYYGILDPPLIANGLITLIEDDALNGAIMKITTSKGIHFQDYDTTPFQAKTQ
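20 nM HPGD preincubated 15 min at room temperature with compound in 50 mM Tris-HCl pH 8, 0.01% Tween 20. Started with 1 mM NAD+ and 30 uM prostaglandin E2; NADH fluorescence (360/450 nm) read 5 times over 30-s intervals, last minus first.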
HttQ103 aggreg: inhibitors of mutant huntingtin aggregate formation in PC12 cells; PC12 HttQ103-GFP aggregates, Acumen cytometry, 40 h; AID 1688; actives 1.1% (n = 220,000); Potency, µM (titrated, usually from 46.1 µM), for inactives: top-dose activity change, negative = inhibition, actives largely listed as inhibitors; active means well fitted curve in the direction sought with a large enough effect; inconclusive means small, poorly fitted or top-dose-only effect, or another doubt; inactive means no such curve, though single readings can be large; an effect the other way counts as inactive or inconclusive; further: potency means the concentration at half of the fitted maximal effect; on the % scale 0 is the no-effect control and ±100 the full control effect; nearly all actives have a fitted effect of over 60% in size
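PC12 cells with ecdysone-inducible HTT exon1 Q103-GFP, induced by 100 nM tebufenozide, given compounds in a concentration series. GFP aggregates (1–25 um, 6 SD above background) counted in lysates by laser-scanning cytometry, 488 nm excitation.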
CBFb-RUNX1 inh: CBF-beta/RUNX1 interaction disruption | Q01196+Q13951 | AlphaScreen CBFb-His/RUNX1-biotin binding, biochemical | Potency, µM (top dose mostly 59.8 µM), inactives show at the highest dose activity, negative = inhibition, actives largely listed as inhibitors | 230,000 tested, under 10 active | AID 1477; active means well fitted curve in the direction sought with a large enough effect; inconclusive means small, poorly fitted or top-dose-only effect, or another doubt; inactive means no such curve, though single readings can be large; an effect the other way counts as inactive or inconclusive; further: % of control where 0% means no effect
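Compounds were screened at multiple concentrations against a preformed CBF-beta(His)/RUNX1(biotin) complex (30 nM of each) for 15 min at room temperature, followed by 90 min with nickel and streptavidin beads and AlphaScreen reading.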
Starred values were filed as active, the others as inactive; ? = inconclusive; · = not tested or not shown; [ ] = dose if it differs, or a comment. Compounds with a hit are over-represented: about 9.8% of the library has one in this group of screens. Unless noted, the call rests on the fitted dose curve; in most records, active means well fitted inhibition curve with a large enough effect (not every such curve was filed as active); inconclusive means small, poorly fitted or top-dose-only effect, or another doubt; inactive means no such curve, though single readings can be large or run the other way.

SMILES	ALDH1A1 inh	HTT ATP protect	JMJD2E inh	HPGD block	HttQ103 aggreg	CBFb-RUNX1 inh
Cc1cc(-c2nnc(CCC(=O)N3CCN(Cc4cccc(F)c4)CC3)o2)c(C)o1	28µM*	8%[10 µM]	-8%	·	16%[9.22 µM]	-3%
C#CCNC(=O)C1=C[C@H](c2ccc3c(c2)OCO3)[C@@H](CCCO)[C@H](OCC)O1	-4%	5%[10 µM]	2%	·	9%[9.22 µM]	4%
COc1ccc(N=C2S/C(=C\c3cc(C)n(C)c3C)C(=O)N2CC(C)C)cc1	2.5µM*	-54%	-24%	-23%	29%	-24%
NC(=O)c1ccccc1OC1CCC1	·	15%[10 µM]	3%	·	5%[9.22 µM]	8%
COc1ccc(/C=C/C(=O)NC(=S)NNC(=O)c2cccnc2)cc1OC	4%	-27%	?	32µM*	-14%	-3%
O=C(O)c1ccccc1-c1c2cc(Br)c(=O)c(Br)c-2oc2c(Br)c(O)c(Br)cc12	·	-23%	·	·	10µM*	?
O=C(NC(=S)Nc1ccccc1O)c1ccc(-c2ccc(Cl)cc2)o1	-5%	-61%	-3%	-9%	11µM*	-6%
CC(C)[C@@H](CC(=O)N[C@@H]1CCCC[C@H]1C(=O)N[C@H](CC(=O)N[C@@H](CCC(=O)O)CC(=O)O)Cc1ccccc1)NC(=O)C[C@H](Cc1c[nH]c2ccccc12)NC(=O)[C@@H]1CCCC[C@H]1N	?	?	-22%	-1%	·	4%
COc1ccccc1Nc1ccc(C(=O)O)cc1[N+](=O)[O-]	?	-11%	1%	·	-18%	-7%
CCCCNC(=O)COC(=O)c1ccc(NC(C)=O)cc1	-3%	-5%[10 µM]	2%	·	16%	10%
CC(C)c1ccc(N(C(=O)c2csnn2)C(C(=O)NC(C)(C)C)c2ccncc2)cc1 (stereo not drawn)	2.2µM*	-4%	-4%	-13%	17%	1%
CC(=O)c1ccc(NCCC(=O)c2ccccc2)cc1	6.3µM*	-47%	-16%	·	21%	3%
Nc1ccc(C(=O)c2cccs2)cc1	-1%	·	4%	22µM*	?	1%
COc1cc(/C=C(\C#N)C(=O)Nc2ccc3c(c2)OCCO3)ccc1O	·	-25%[10 µM]	3%	·	-8%[9.22 µM]	3%
CCCn1c(-c2ccc(F)cc2)nc2c(NCC(C)(C)CN(C)C)nc(C)nc21	?	-16%	?	?	·	7%
O=C(NCC(c1ccc(F)cc1)N1CCOCC1)c1ccc(C(=O)c2ccccc2)cc1 (stereo not drawn)	·	2%[10 µM]	4%	·	-15%[9.22 µM]	5%
CCN(CC)S(=O)(=O)c1ccc(S(=O)(=O)Nc2ccc(C(=O)N3CCCC3)cc2)cc1	0.63µM*	-3%[10 µM]	6%	-10%	4%	4%
COc1ccccc1-n1c(SCC(=O)Nc2ccccc2F)nc2[nH]ncc2c1=O	?	-1%[0.074 µM]	4%	-8%	11%	1%
O=C1SCC(c2ccc(Cl)cc2Cl)=NN1Cc1nnc(-c2ccccc2)o1	-7%	17%[10 µM]	-12%	32µM*	?	13%
COc1cc(/C=N/NC(=O)c2ccc(CN3C(=O)c4cccc5cccc3c45)cc2)cc(OC)c1O	·	-37%[10 µM]	22µM*	·	28%[9.22 µM]	28%
CC(C)CCn1nnnc1CN1CCN(C(c2ccccc2)c2ccccc2)CC1	14µM*	-53%	1%	·	?	14%
Cc1ccc(C(=O)C(NC(=O)c2ccco2)N2CCOCC2)cc1 (stereo not drawn)	28µM*	-30%	-21%	-17%	3%	12%
CCCOc1ccc(/C=C/C(=O)Nc2ccc([N+](=O)[O-])cc2)cc1	5%	-8%	-8%	·	9%	2%
Cc1ccccc1NC(=O)CCC(=O)OCC(=O)c1cccc([N+](=O)[O-])c1	-14%	1%[10 µM]	0%	·	7%[9.22 µM]	0%
Cc1cc(C(C#N)c2ccccc2)n2ncnc2n1 (stereo not drawn)	?	16%[10 µM]	6%	-7%	18%	5%
SMILES	ALDH1A1 inh	HTT ATP protect	JMJD2E inh	HPGD block	HttQ103 aggreg	CBFb-RUNX1 inh
CC1CC(C)CN(C(=O)COC(=O)CCc2nc3ccccc3c(=O)[nH]2)C1 (stereo not drawn)	3.5µM*	9%[10 µM]	-3%	-9%	0%	19%
Cc1ccc(S(=O)(=O)/C(C#N)=C/c2c(N3CCC(C(N)=O)CC3)nc3c(C)cccn3c2=O)cc1	?	-1%	1%	3.5µM*	-20%	0%
Cc1sc2ncnc(SCc3ccc(C(=O)O)cc3)c2c1C	40µM*	-44%	-11%	·	7%	11%
CC(C)Cn1cc(F)c(=O)n(CC(C)C)c1=O	-16%	-38%	1%	·	-14%	-4%
COc1cc(/C=C2\C(=O)N(c3ccc(S(N)(=O)=O)cc3)N=C2C)ccc1OC(=O)c1ccco1	?	-4%	?	·	-13%	-8%
Cc1nc(NC(=O)CSc2nnc(N)s2)c(Cl)cc1Cl	6%	-15%	3%	·	4%	-5%
CCN1C(=O)c2cccc3c(S(=O)(=O)Nc4ccccc4)ccc1c23	1µM*	-60%	-18%	-15%	-31%	28%
N#Cc1ccc(OCC(=O)Nc2cc(S(=O)(=O)N3CCOCC3)ccc2N2CCOCC2)cc1	·	-22%[10 µM]	9%	·	-3%[9.22 µM]	3%
Cc1ccc([N+](=O)[O-])cc1NC(=O)C(C)NS(=O)(=O)c1ccc(F)cc1 (stereo not drawn)	?	-11%	4%	·	1%	2%
CC1=Nn2c(nnc2-c2cc(-c3ccccc3)n[nH]2)SC1	-7%	-24%[0.074 µM]	-14%	-8%	8%	5%
O=C(O)Cc1ccc(-n2cccc2)cc1	10%	-16%	-6%	·	18%	4%
O=C(NC(=S)Nc1ccccc1N1CCCC1)c1ccc(-c2cccc([N+](=O)[O-])c2)o1	22µM*	-38%	9%	25µM*	?	2%
Cc1ccc2[nH]c3c(c2c1)SC(C)(C)CC3=O	?	·	?	·	25%	30%
CCOC(=O)c1c(N)sc2c1CCSC2	13µM*	-22%	?	-22%	-5%[9.22 µM]	-5%
Cc1cccc(Nc2n[nH]c(C)c2[N+](=O)[O-])c1	0%	-21%[10 µM]	-2%	11µM*	2%	-5%
O=C(N1CCCCC1)N1CCN(C(=O)N(c2ccccc2)c2ccccc2)CC1	11µM*	9%	9%	-1%	-13%	-1%
COc1ccc(CN(C)c2nc(-c3cccnc3)nc3ccccc23)cc1OC	?	-14%	-2%	·	-8%	0%
CC(C)c1ccc(N(CC(=O)NCc2ccc(F)cc2)C(=O)c2csnn2)cc1	5µM*	9%[10 µM]	-16%	·	-1%[9.22 µM]	-2%
O=C(CSc1nnnn1Cc1ccccc1)Nc1ccc2c(c1)OCCO2	8.9µM*	20%	-5%	-14%	2%	-2%
